This is part of a sample that, as a whole, favours compounds with a hit. Of some 79,000 tested, about 15% had one in any assay. No stated cut-off is given here; in the data, active means growth inhibition above about 70%; inactive means the rest.
Assays:
[1] = NCI Yeast Anticancer Drug Screen. Data for the rad50 strain (AID 155);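 further: 0% = growth of vehicle-only cultures of the same strain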; conditions: S. cerevisiae rad50 strain growth inhibition; at 50.0 µM; active compounds read high
Outline: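 Compounds were tested on a yeast strain with an engineered DNA damage repair alteration; the reported value is growth inhibition normalised to vehicle treatment.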

[2] = NCI Yeast Anticancer Drug Screen. Data for the mec2-1 strain (AID 157); conditions: S. cerevisiae mec2-1 strain, at 50.0 µM, active compounds read high
Outline: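 Yeast mec2-1 mutant treated with compound. Readout: growth inhibition vs vehicle controls.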

[3] = NCI Yeast Anticancer Drug Screen. Data for the sgs1 mgt1 strain (AID 161);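 further: 0% = growth of cultures given vehicle only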; conditions: S. cerevisiae sgs1 mgt1 strain, at 50.0 µM, active compounds read high
Outline: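 Read-out: growth inhibition vs vehicle controls. Cells: mutant yeast strain deficient in DNA damage repair.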

[4] = NCI Yeast Anticancer Drug Screen. Data for the cln2 rad14 strain (AID 165);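 further: 0% = growth equal to vehicle treated cultures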; conditions: S. cerevisiae cln2 rad14 strain, at 50.0 µM, active compounds read high
Outline: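 cln2 rad14 yeast strain; compound exposure; growth inhibition read vs vehicle controls.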

[5] = NCI Yeast Anticancer Drug Screen. Data for the bub3 strain (AID 167); conditions: S. cerevisiae bub3 mutant strain, at 50.0 µM, active compounds read high
Outline: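 Growth of a checkpoint-deficient yeast mutant is measured after compound exposure. Values represent inhibition relative to vehicle.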

[6] = NCI Yeast Anticancer Drug Screen. Data for the mlh1 rad18 strain (AID 175); conditions: S. cerevisiae mlh1 rad18 strain growth inhibition; at 50.0 µM; active compounds read high
Outline: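 Yeast w/ defined DNA-repair lesions; compound exposure; growth vs vehicle controls → % inhibition.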

Measured: growth inhibition

CCCCOc1ccc(Br)cc1
inactive: [1] 12.3% | [2] 5.4% | [3] 7.6% | [4] 8.1% | [5] 3.1% | [6] -15.1%

CC(=O)Nc1cccc(F)c1
inactive: [1] -35.1% | [2] 1.1% | [3] -25.4% | [4] -22.2% | [5] -13.8% | [6] -38.1%

Cc1ccc(NC(=O)/C(Cc2nc3ccc([N+](=O)[O-])cc3[nH]c2=O)=N\NC(=O)C[n+]2ccccc2)c(C)c1
inactive: [1] -7.5% | [2] -9.25% | [3] -4.3% | [4] 14.9% | [5] 15.3% | [6] -7.65%

N/C(CC/C(N)=N\O)=N\O
inactive: [1] -1.95% | [2] -15.8% | [3] -11.2% | [4] -4.9% | [5] 1.1% | [6] -1.7%

CN(C)c1ccc(/C=N/NC(=O)c2ccccc2NC(=O)c2ccc(Cl)cc2)c(Cl)c1
inactive: [1] 1.4% | [2] 0.45% | [3] 19.9% | [4] -6.3% | [5] -6.1% | [6] 0.5%

O=[N+]([O-])c1ccc(Sc2c3ccccc3nc3cc(Cl)ccc23)cc1
inactive: [1] -32.2% | [2] -18.3% | [3] -18.5% | [4] 9.3% | [5] -20.3% | [6] -28.9%

O=S1C=Cc2ccccc21 (centres undefined)
inactive: [1] 9.8% | [2] 20.6% | [3] 13.1% | [4] 5.8% | [5] -0.7% | [6] 7.1%

Cn1c(=O)c2c(ncn2-c2ccc(N)cn2)n(C)c1=O
inactive: [1] -7.1% | [2] -4.55% | [3] -7.15% | [4] 9.45% | [5] 11.2% | [6] 4.1%

CCCCC(=O)CCCCCCCCC(=O)CCCC
inactive: [1] 0.7% | [2] -8.65% | [3] -19.8% | [4] -31.2% | [5] -4% | [6] -19.8%

COc1ccc(Cc2cc(OC)c(OC)c(OC)c2)cc1O
inactive: [1] 2.2% | [2] 11.4% | [3] -16.4% | [4] -22.1% | [5] 19.9% | [6] -21.2%

CN(C)Cc1[nH]c2ccccc2c1Sc1ccccc1
inactive: [1] 0.85% | [2] 2.4% | [3] 24.6% | [4] 6.2% | [5] -27.9% | [6] 30.8%

COCCCN(Cc1cc(OC)c(OC)c(OC)c1)C(=S)Nc1cccc(SC)c1
inactive: [1] 13.8% | [2] -19.4% | [3] 40.5% | [4] 25.6% | [5] 51.2% | [6] 16.6%

OC1=CC(=S)NC2CCCCC12 (centres undefined)
inactive: [1] 32.2% | [2] 18.2% | [3] 45% | [4] 35.9% | [5] 29.4% | [6] 49.8%

CCOC(=O)c1ccc(N=C(N)N)cc1
inactive: [1] 23% | [2] 9.85% | [3] 19.8% | [4] 11% | [5] 17.2% | [6] 19.6%

O=C1NC(=O)C2(N1)c1ccccc1-c1ccc(Br)cc12 (centres undefined)
inactive: [1] -2.85% | [2] -8.9% | [3] -0.2% | [4] -20.4% | [5] 0.15% | [6] -2.7%

Cc1[nH]c(=O)nc2nc3ccc(Cl)cc3c(NCCNCCO)c12
inactive: [1] -37.5% | [2] -42.4% | [3] 24.1% | [4] 3.5% | [5] -0.9% | [6] -43.6%

NCCNc1ncnc2ccccc12
inactive: [1] -13.1% | [2] 16.1% | [3] -1.75% | [4] -11.6% | [5] -1.35% | [6] -5.2%

CN1C(=O)C2CSCN2C1=S (centres undefined)
inactive: [1] -38% | [2] -7.7% | [3] -5.4% | [4] -12.3% | [5] -13.6% | [6] 5.1%

O=C(NCc1ccccc1)C1C2C=CC(C2)C1C(=O)NCc1ccccc1 (centres undefined)
inactive: [1] -6.65% | [2] -10.8% | [3] 30.4% | [4] -6.3% | [5] 18.1% | [6] 5.85%

CCOP(=O)(O)C1CC2C3CC=C4CC(O)CCC4(C)C3CCC2(C)C1C(C)=O (centres undefined)
inactive: [1] 15.9% | [2] -3.25% | [3] -0.55% | [4] -14.4% | [5] -2% | [6] 3.5%

O=C(Nc1ccc(Cl)cc1Cl)C(=O)C(C(=O)c1ccncc1)C1OC(=O)c2ccccc21 (centres undefined)
inactive: [1] -1% | [2] -38.3% | [3] -29.2% | [4] 23.4% | [5] 7.95% | [6] -0.4%

Oc1cccc(N2CCN(c3cccc(O)c3)CC2)c1
inactive: [1] 2.45% | [2] -26.9% | [3] 3.7% | [4] 9.15% | [5] 5.85% | [6] -15%

CC(N)CCN (centres undefined)
inactive: [1] 3.7% | [2] 11.2% | [3] -5.55% | [4] 10.8% | [5] 12.1% | [6] 1.55%

Oc1ccc2ccccc2c1Br
inactive: [1] 45.9% | [2] 55.5% | [3] 40.2% | [4] 26.1% | [5] 44.2% | [6] 35.6%

O=C(CN1CCOCC1)Nc1cccc(Cl)c1
inactive: [1] 0.5% | [2] -20.1% | [3] -2.6% | [4] -14.8% | [5] 58.3% | [6] -29.1%

O=C(N=C1SCCN1C(=O)C(C(F)(F)F)C(F)(F)F)C(C(F)(F)F)C(F)(F)F
inactive: [1] -20.6% | [2] -3.5% | [3] 4.95% | [4] 28.4% | [5] 2.3% | [6] -36.9%

O=Nc1c(O)c(S(=O)(=O)O)cc2cc(S(=O)(=O)O)ccc12
inactive: [1] 24.9% | [2] -1.8% | [3] 51.1% | [4] 17.9% | [5] 37.6% | [6] 11.2%

C=Cc1ccc(S(N)(=O)=O)cc1
inactive: [1] -7.45% | [2] 15.4% | [3] -7.55% | [4] -16.6% | [5] -12.7% | [6] -2.25%

CCCCCCCCN1CSC(=S)N(c2ccc3[nH]c(=S)sc3c2)C1
inactive: [1] 48.9% | [2] 17.6% | [3] 34% | [4] 27.9% | [5] 5.2% | [6] 35.5%

NCCNc1ncnc2ccc(Cl)cc12
inactive: [1] -30.9% | [2] -13.1% | [3] -22.4% | [4] -30.5% | [5] -38.8% | [6] 5.4%

CC=C=C(C)CN
inactive: [1] -6.4% | [2] -3.8% | [3] -9.6% | [4] -7.95% | [5] -6.25% | [6] -8.45%

CCCCC(N)CSSCC(N)CCCC (centres undefined)
inactive: [1] -20.8% | [2] -44% | [3] -23.3% | [4] -20.1% | [5] -50.6% | [6] -35.6%

CC(C)NCC(C)(C)[N+](=O)[O-]
inactive: [1] 5.05% | [2] -8.55% | [3] 3.65% | [4] -4.1% | [5] 3.3% | [6] -0.95%

COC1(OC)CCC2=C(C)C(=O)CCC2(CO)C1 (centres undefined)
inactive: [1] 15.7% | [2] -2.95% | [3] -5.95% | [4] -51.8% | [5] -14.4% | [6] -1.9%

Cc1ccc(Oc2cc(C)ccc2P(=O)(O)O)cc1
inactive: [1] 6.5% | [2] 1.4% | [3] 22.2% | [4] 26.1% | [5] -23.7% | [6] 23.1%

C/C=C/C(=O)OCCC(C)OC(=O)/C=C/C (centres undefined)
inactive: [1] 26.1% | [2] -30.4% | [3] 19.4% | [4] 17.4% | [5] 15.9% | [6] 5.25%

O=S(=O)(Nc1c(Cl)c(Cl)c(NS(=O)(=O)c2ccccc2)c(Cl)c1Cl)c1ccccc1
inactive: [1] 46.2% | [2] 0.6% | [3] 13.4% | [4] -5.6% | [5] 4.55% | [6] 15.5%

CN(C)Cc1cc(C(C)(C)CC(C)(C)C)cc(Br)c1O
inactive: [1] 33% | [2] 21.4% | [3] 30.6% | [4] 28.8% | [5] 39.7% | [6] 26.9%

CCCCCCCCCCC(CCCCCCCCCC)C1CCCC1
inactive: [1] -12.3% | [2] 16.1% | [3] 0.7% | [4] -14.6% | [5] -12.8% | [6] -12.9%
